The entries come from a sample that favours hits as a whole.
Tg IFNy HTS – inhibitors of Toxoplasma gondii growth with IFN-gamma; AID 1259416; activity change, negative = inhibition, % (no concentration beside the values); Toxoplasma gondii growth in IFN-gamma-treated host cells; stronger effect = lower value; 69,000 tested, 3.8% active; in the data active = activity change below about -70%, passing the limit was not always enough;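 note: host cells are HeLa cells infected with Toxoplasma gondii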
* marks the source's active call; other numbers are inactive results; i = inactive; ! = a repeat was not active.

SMILES	Tg IFNy HTS
OCC#Cc1csc(CN2CC[C@@H](c3ccc(F)cc3)[C@H](O)C2)c1	-41
Cc1nc(-c2ccc(F)cc2)sc1CCNC(=O)c1ccccc1F	-37
CCc1ncc2c(n1)CN(C(=O)c1cc(=O)n(C)c3ccccc13)C2	8
C[C@@H]1CN(Cc2ccccn2)CC[C@]12CCC(C(=O)N1CCCC1)O2 (stereo not given in full)	-33
Brc1cccc(Nc2ncnc3cc4nc[nH]c4cc23)c1	-20
COCC(=O)N1CCC2O[C@@H](COCc3ccncc3)CCC21 (stereo not given in full)	4
CCOc1cccc(C2c3[nH]c4ccccc4c3CCN2C(=O)COC)c1 (stereo not given)	i
COc1ccc(C)cc1-c1ccc(C(N)=O)cn1	9
COC(=O)[C@@]12OC[C@]34[C@H]([C@@H](O)[C@@H]1O)[C@@]1(C)CC(=O)C(=O)C(C)[C@@H]1C[C@H]3OC(=O)[C@H](OC(=O)/C=C(\C)C(C)C)[C@@H]24 (stereo not given in full)	-89*
COc1ccccc1CN1CCOCC1c1csc(C)n1 (stereo not given)	57
COc1cccc(-c2cn(Cc3nc(C)cc(C(F)(F)F)n3)nn2)c1OC	-3
COc1ccccc1NC(=O)c1ccc2nsnc2c1	70
CCCc1nc(C(=O)N2Cc3cnc(C(C)(C)C)nc3C2)cs1	-30
C=CC(=O)Nc1ccc2c(c1)CCC(=O)N2CCC	-11
CC(c1nccs1)N(C)C(=O)c1cccc(NCc2cccs2)c1 (stereo not given)	7
COc1ccccc1CCCNc1cc(C(C)Cn2nc(C)c(C)c2C)nc(C)n1 (stereo not given)	-11
O=C(c1ccc2c(c1)OCO2)N1CCc2c([nH]c3ccccc23)C1c1ccc(F)cc1 (stereo not given)	-109*
CCc1nc(-c2ccc(C(=O)N3CCC4(CC3)OCCO4)cc2)cs1	26
COc1cccc(CC(=O)NCc2cnn3ccccc23)c1	19
Clc1cccc(-c2nnc(-c3nc(NCCC4=CCCCC4)c4ccccc4n3)o2)c1	-83*
CC(=O)N1Cc2cncn2CC(COCC(=O)N2CCCC2)C1 (stereo not given)	-3
COc1ccc(-c2nc(C)c(CCNS(=O)(=O)c3ccc(C)c(C)c3)s2)cc1	i
CCOC(=O)N1CCC(N2[C@@H]3CC[C@H]2CNC(=O)C3)CC1	-6
COc1ccc(C(c2ccccc2)N2CCN(C(=O)C(C)n3ccnc3)CC2)cc1 (stereo not given)	0
COC(=O)c1sccc1S(=O)(=O)N1CCN(c2ncnc3c(C)csc23)CC1	-85*
SMILES	Tg IFNy HTS
CCOc1ccccc1-c1nc(Cc2nc(-c3ccc(OC)cc3)oc2C)no1	-93*
O=C(CCN1CCN(c2nsc3ccccc23)CC1)Nc1cccnc1	19
COCCN1C[C@@H]2CN(C(=O)c3ccncc3)C[C@H]2C1=O	0
O=C(c1ccc[nH]1)N1CCCn2nnc(COCC3CC3)c2C1	-37
O=C(c1ccccc1Oc1ccccc1)N1CCC(O)(C(=O)O)CC1	2
O=C1CCc2cc(NC(=O)c3ccc(OC(F)(F)F)cc3)ccc2N1	-4
O=C(N1CCOCC1)N1CCc2ncnc(-c3cccc(F)c3)c2CC1	-4
OC(CNCc1ccccc1)Cn1c2ccc(Cl)cc2c2cc(Cl)ccc21 (stereo not given)	-91*
NS(=O)(=O)c1c(Cl)sc(Cl)c1Br	36
CCOC(=O)N1CCC2(CC1)OC(=O)C(C)=C2C(=O)NCc1ccc(OC)cc1	34
NC(=O)N/N=C/c1ccc([N+](=O)[O-])o1	-73*!
COc1cc(OC)c(NC(=O)NCC(c2cccnc2)c2cn(C)c3ccccc23)cc1Cl (stereo not given)	i
COc1cc2c(Nc3ccc(NC(=O)c4ccccc4)cc3)ncnc2cc1OCCCN1CCOCC1	-76*!
Cc1ccoc1C(=O)N1CCC2C(C[C@@H](CN3CCCC3)N2C)C1 (stereo not given in full)	-10

Assay outcomes deposited in PubChem BioAssay by Broad Institute.
